Source: PubChem BioAssay AID1570 (National Center for Advancing Translational Sciences (NCATS), 2009)
Records with an inconclusive call do not appear. Where a call stands in place of a potency, no number is given. Active and inactive are the calls of the source. The call rests on the fitted dose curve; in most records, active means well fitted inhibition curve with a large enough effect; inconclusive means small, poorly fitted or top-dose-only effect, or effect the other way; inactive means flat fitted curve, though single readings scatter.

Molecular target: Thyroid hormone receptor beta (Homo sapiens) (UniProt P10828)
Sequence (P10828 whole entry, looked up): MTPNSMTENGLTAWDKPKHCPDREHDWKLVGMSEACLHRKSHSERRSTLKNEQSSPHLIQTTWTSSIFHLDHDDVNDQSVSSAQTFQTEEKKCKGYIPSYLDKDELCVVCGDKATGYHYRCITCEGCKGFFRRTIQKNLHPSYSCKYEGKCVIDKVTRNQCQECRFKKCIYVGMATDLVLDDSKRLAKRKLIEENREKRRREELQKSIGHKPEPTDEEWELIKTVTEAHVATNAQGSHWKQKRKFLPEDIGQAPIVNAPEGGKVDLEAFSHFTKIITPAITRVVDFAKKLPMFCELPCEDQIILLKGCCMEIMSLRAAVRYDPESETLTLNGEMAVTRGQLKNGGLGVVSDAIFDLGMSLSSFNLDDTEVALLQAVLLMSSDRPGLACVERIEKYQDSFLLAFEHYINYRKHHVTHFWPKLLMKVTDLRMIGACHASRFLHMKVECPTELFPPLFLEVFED
Assay: Concentration Response Confirmation Assay for Inhibitors of the Interaction of Thyroid Hormone Receptor and Steroid Receptor Coregulator 2, Fluorescein Fluoroprobe
Excerpt: NIH Molecular Libraries Probe Production Network [MLPCN] NIH Chemical Genomics Center [NCGC] MLPCN Grant: DK058080 Assay Provider: R. Kip Guy, St. Jude Children's Research Hospital NCGC Assay Overview: Thyroid receptor (TR) regulates many homeostatic processes including basal metabolism, cardiovascular function, body weight, and lipid trafficking. TR modulators are potential therapeutics for obesity and hyperlipidemias but current thyroid analogs have undesirable side effects, particularly cardiac stimulation. To identify inhibitors that specifically prevent the interaction of TR with the steroid receptor coregulator 2 (SRC2), a fluorescence polarization assay was screened (Arnold et al., 2006). […] Small molecule inhibitors that block the interaction of TR and SRC2 are detected by a decrease in fluorescence polarization. […]
NCGC Assay Protocol Summary: Five uL/well 0.6 uM TRbeta and 20 nM SRC2 Fluorescein in protein buffer (20mM Tris hydrochloride, 100mM NaCl, 10% glycerol, 1mM EDTA, 0.01% NP-40, 1mM DTT, 1uM T3 and 5% DMSO) was dispensed into black solid 1536-well plates (Grenier) using a solenoid-based dispenser. […] The plates were read by an Envision (Perkin Elmer) to detect fluorescence polarization of SRC2 Fluorescein (480 nm excitation and 535 nm emission). […]

## COP(=S)(OC)Oc1ccc([N+](=O)[O-])cc1
  Potency: 14.1 µM (active)

## CCn1nc(-c2cccs2)nc2c(=O)n(C)c(=O)nc1-2
  Potency: inactive
